# Results filed as inconclusive are left out. Activity calls are given as the source filed them. Unless noted, calls come from the whole dose curve; as a rule, active = well fitted inhibition curve with a large enough effect; inconclusive = small, poorly fitted or top-dose-only effect; inactive = flat fitted curve, though single readings scatter.
# Assay: qHTS drug screen for cell cycle checkpoint inhibitors in PARPi-resistant BRCA-mutant ovarian cancer cell lines. (AID 1963452; calls by dose curve)
# Conditions: PEO1/OlaR viability, CellTiter-Glo luminescence, 96 h; stronger effect = lower value
# How it was run: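 PEO1, PEO4 and PEO1/OlaR ovarian cancer cells, 600 per well, exposed 96 h at 37C to a dilution series. Viability read by CellTiter-Glo luminescence, normalized to DMSO and empty wells; activity summarized as Z-AUC.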
row,SMILES,Z-AUC
1,CN(C)c1cccc(-c2c3c(=O)n(-c4ccccc4Cl)[nH]c3cc(=O)n2C)c1,-0.625 (inactive)
2,COc1ccc2cc(OCC3(C(=O)O)CN(C(=O)c4ccc(F)cc4)C3)ccc2c1,-0.285 (inactive)
3,C[C@H]1[C@H](C)CC[C@]2(C(=O)O)CC[C@]3(C)C(=CC[C@@H]4[C@@]5(C)C[C@@H](O)[C@H](O)[C@@](C)(CO)[C@@H]5CC[C@]43C)[C@H]12,1.03 (inactive)
4,C=C1CC[C@@H]2[C@](C)(CO)[C@H](O)CC[C@@]2(C)[C@@H]1C/C=C1/C(=O)OC[C@H]1O,0.643 (inactive)
5,C[C@@H]1CCN(C(=O)CC#N)C[C@@H]1N(C)c1ncnc2[nH]ccc12,1.14 (inactive)
6,CC(C)C(=O)OCC(=O)[C@@]12O[C@H](C3CCCCC3)O[C@@H]1C[C@H]1[C@@H]3CCC4=CC(=O)C=C[C@]4(C)[C@H]3[C@@H](O)C[C@@]12C,-0.223 (inactive)
7,C[C@H](CCC(=O)O)[C@H]1CC[C@H]2[C@@H]3[C@H](O)C[C@@H]4C[C@H](O)CC[C@]4(C)[C@H]3CC[C@]12C,1.79 (inactive)

# Same assay, conditions: PEO1/OlaR viability, CellTiter-Glo luminescence, 96 h; measured here: PEO1 parental Z-AUC; stronger effect = lower value
row,SMILES,Z-AUC
1,CN(C)c1cccc(-c2c3c(=O)n(-c4ccccc4Cl)[nH]c3cc(=O)n2C)c1,-0.313
2,COc1ccc2cc(OCC3(C(=O)O)CN(C(=O)c4ccc(F)cc4)C3)ccc2c1,-0.144
3,CCCCC(=O)OCC(=O)[C@]1(O)Cc2c(O)c3c(c(O)c2[C@@H](O[C@H]2C[C@H](NC(=O)C(F)(F)F)[C@H](O)[C@H](C)O2)C1)C(=O)c1c(OC)cccc1C3=O,-2.19
4,C[C@H]1[C@H](C)CC[C@]2(C(=O)O)CC[C@]3(C)C(=CC[C@@H]4[C@@]5(C)C[C@@H](O)[C@H](O)[C@@](C)(CO)[C@@H]5CC[C@]43C)[C@H]12,0.608
5,C=C1CC[C@@H]2[C@](C)(CO)[C@H](O)CC[C@@]2(C)[C@@H]1C/C=C1/C(=O)OC[C@H]1O,-0.159
6,C[C@@H]1CCN(C(=O)CC#N)C[C@@H]1N(C)c1ncnc2[nH]ccc12,0.765
7,CC(C)C(=O)OCC(=O)[C@@]12O[C@H](C3CCCCC3)O[C@@H]1C[C@H]1[C@@H]3CCC4=CC(=O)C=C[C@]4(C)[C@H]3[C@@H](O)C[C@@]12C,0.238
8,C[C@H](CCC(=O)O)[C@H]1CC[C@H]2[C@@H]3[C@H](O)C[C@@H]4C[C@H](O)CC[C@]4(C)[C@H]3CC[C@]12C,0.809

# Same assay, conditions: PEO1/OlaR viability, CellTiter-Glo luminescence, 96 h; measured here: PEO4 Z-AUC; stronger effect = lower value
row,SMILES,Z-AUC
1,CN(C)c1cccc(-c2c3c(=O)n(-c4ccccc4Cl)[nH]c3cc(=O)n2C)c1,-0.353
2,COc1ccc2cc(OCC3(C(=O)O)CN(C(=O)c4ccc(F)cc4)C3)ccc2c1,0.261
3,CCCCC(=O)OCC(=O)[C@]1(O)Cc2c(O)c3c(c(O)c2[C@@H](O[C@H]2C[C@H](NC(=O)C(F)(F)F)[C@H](O)[C@H](C)O2)C1)C(=O)c1c(OC)cccc1C3=O,-1.93
4,C[C@H]1[C@H](C)CC[C@]2(C(=O)O)CC[C@]3(C)C(=CC[C@@H]4[C@@]5(C)C[C@@H](O)[C@H](O)[C@@](C)(CO)[C@@H]5CC[C@]43C)[C@H]12,0.842
5,C=C1CC[C@@H]2[C@](C)(CO)[C@H](O)CC[C@@]2(C)[C@@H]1C/C=C1/C(=O)OC[C@H]1O,0.023
6,C[C@@H]1CCN(C(=O)CC#N)C[C@@H]1N(C)c1ncnc2[nH]ccc12,1.24
7,CC(C)C(=O)OCC(=O)[C@@]12O[C@H](C3CCCCC3)O[C@@H]1C[C@H]1[C@@H]3CCC4=CC(=O)C=C[C@]4(C)[C@H]3[C@@H](O)C[C@@]12C,-0.69
8,C[C@H](CCC(=O)O)[C@H]1CC[C@H]2[C@@H]3[C@H](O)C[C@@H]4C[C@H](O)CC[C@]4(C)[C@H]3CC[C@]12C,0.917

# Assay: qHTS profiling for inhibitors of Plasmodium falciparum proliferation (AID 504749);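 note: 0% = DMSO vehicle and full inhibition = artemisinin control; nearly all actives have a fitted effect of over 60% in size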
# Conditions: P. falciparum in erythrocytes, SYBR Green DNA, 72 h; at 12.8 µM (top of the series); parasite line A
# How it was run: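 Quantitative HTS: compounds pinned into medium, infected erythrocytes added (0.3% parasitemia, 2.5% hematocrit), 72 h culture at 37 C under 5% CO2. Saponin/Triton lysis with SYBR Green I, overnight RT, then fluorescence read.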
row,SMILES,"activity, negative = inhibition"
1,CC(C)(C)C(=O)OCOC(=O)[C@@H]1N2C(=O)[C@@H](N=CN3CCCCCC3)[C@H]2SC1(C)C,1.15% (inactive)
2,CC(C)N=c1cc2n(-c3ccc(Cl)cc3)c3ccccc3nc-2cc1Nc1ccc(Cl)cc1,-13.2% (inactive)
3,CC[N+](C)(C)Cc1ccccc1Br,3.25% (inactive)
4,Cc1cc(C(=O)NNCc2ccccc2)no1,2.34% (inactive)

# Same assay, conditions: P. falciparum in erythrocytes, SYBR Green DNA, 72 h; at 12.8 µM (top of the series); parasite line B
row,SMILES,"activity, negative = inhibition"
1,CC(C)(C)C(=O)OCOC(=O)[C@@H]1N2C(=O)[C@@H](N=CN3CCCCCC3)[C@H]2SC1(C)C,5.1% (inactive)
2,CC(C)N=c1cc2n(-c3ccc(Cl)cc3)c3ccccc3nc-2cc1Nc1ccc(Cl)cc1,-1.3% (inactive)
3,CC[N+](C)(C)Cc1ccccc1Br,6.79% (inactive)
4,Cc1cc(C(=O)NNCc2ccccc2)no1,-1.58% (inactive)

# Same assay, conditions: P. falciparum in erythrocytes, SYBR Green DNA, 72 h; at 28.7 µM (top of the series); parasite line A
row,SMILES,"activity, negative = inhibition"
1,O=C(O)c1cc(O)c2c(c1)[O][Bi][O]2,-9.75% (inactive)
2,CCOc1ccc2c(c1)C(C)=CC(C)(C)N2,-19.3% (inactive)
3,CC1(C)C(C=C(Cl)Cl)C1C(=O)OCc1cccc(Oc2ccccc2)c1 (stereo not given),-2.63% (inactive)
4,O=CCCCC=O,-0.127% (inactive)
5,COCC(=O)Nc1cc(Sc2ccccc2)ccc1N=C(NC(=O)OC)NC(=O)OC,17.1% (inactive)
6,COC(F)(F)C(Cl)Cl,16.9% (inactive)
7,CC(Cc1ccc(O)c(O)c1)C(C)Cc1ccc(O)c(O)c1 (stereo not given),6.89% (inactive)
8,Nc1ncnc2c1ncn2[C@@H]1O[C@H](COP(=O)(O)OP(=O)(O)OP(=O)(O)O)[C@@H](O)[C@H]1O,19.4% (inactive)
9,COC(=O)CCC(=O)CN,6.69% (inactive)
